# Source: PubChem (Milwaukee Institute for Drug Discovery)
# Cy5 interf NS3h – counter-screen for HCV NS3 helicase inhibitors: fluorescence interference | Cy5-dT15 DNA with NS3h; actives lie on both sides; signal over control mean, under 1 quenches | actives 6% (n = 16,000) | fluorescence interference ratio at 100 µM;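 active = compound fluorescence over control fluorescence at most 0.8, a quencher, or at least a set upper limit, an enhancer; inactive = ratio between 0.8 and the set upper limit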
# HCV NS3h FP – hepatitis C NS3 helicase inhibition, primary screen. NS3h Cy5-dT15 DNA binding, fluorescence polarization. inhibition, % at 100 µM. actives 1.6% (n = 16,000). AID 687043;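 active = inhibition above the average over every tested compound plus 3 SD, cut at about 40% in these data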
# Starred values were filed as active, the others as inactive. Compounds with a hit are over-represented: about 6.8% of the library has one in this group of screens.
SMILES,Cy5 interf NS3h,HCV NS3h FP
O=C(O)c1cnn2c1NC(c1ccc(Br)cc1)CC2C(F)(F)F (configuration not stated),0.79*,-12
Cn1ccnc1SCC(=O)Nc1cccc(C(F)(F)F)c1,0.76*,10
CC(=O)Nc1ccc(NS(=O)(=O)c2cc(Cl)ccc2Cl)cc1,0.99,1
CS(=O)(=O)c1ccc2nc(NC(=O)c3ccc(Cl)c(Cl)c3)sc2c1,0.71*,-26
COc1ccc(C(=O)NCCCNc2ccc([N+](=O)[O-])cc2Cl)cc1OC,0.98,16
Cc1ccc(N2C(=O)c3ccccc3NC2c2cccc(O)c2)cc1 (configuration not stated),1,21
COc1ccc(S(=O)(=O)Nc2ccc(Br)cc2C)cc1,1.1,18
CC1=C(C#N)c2nc(N)c(C#N)c(C)c2/C1=C\c1ccc(I)o1,1.1,2
O=C(Nc1ccc(Cc2ccc(NC(=O)c3ccccc3)c(Cl)c2)cc1Cl)c1ccccc1,1,11
CCC(=O)Nc1ccc(NC(=O)c2ccc(Br)o2)cc1,1,-3
Cc1cc(C)c(C(O)=Cc2nc3ccccc3oc2=O)c(C)c1,1,26
O=C(NCC1CCCO1)c1cnn2c(C(F)(F)F)cc(-c3ccc4c(c3)OCO4)nc12 (configuration not stated),1.1,7
CCOc1ccc(NC(=O)CN(c2ccc(F)cc2)S(=O)(=O)c2ccccc2)cc1,1,17
CC(=O)Nc1cccc(-c2nc3ccccc3s2)c1,1.1,4
CN(C(=O)NS(=O)(=O)c1ccccc1Cl)c1nc(OCC(F)(F)F)nc(OCC(F)(F)F)n1,1,1
O=C1/C(=C/c2ccc(I)o2)SC(=S)N1c1ccccc1,0.69*,13
Cc1ccc(/C=C2\SC(=S)N(c3cccc(C)c3C)C2=O)cc1,1.1,21
CC1=[N+]([O-])C(C)(C)C(c2ccc(C)cc2)=[N+]1[O-],0.97,1
Cc1ccc(-c2nc3ccccn3c2NC(=O)c2ccc(Cl)cc2)cc1,0.9,13
COC(=O)CNC(=O)C1COc2ccccc2O1 (configuration not stated),1.2*,6
CC12c3ccccc3C(c3ccccc31)C1C(=O)N(c3cccc([N+](=O)[O-])c3)C(=O)C12 (configuration not stated),1,18
Cc1cc(C(=O)Nc2ccc(N(C)C)cc2)ccc1[N+](=O)[O-],0.24*,20
CCOC(=O)C1=C(C)OC(N)=C(C#N)C1c1ccc(OC)cc1OC (configuration not stated),1,15
COc1ccc(N(CC(=O)Nc2cc(OC)ccc2OC)S(=O)(=O)c2ccc(OC)c(OC)c2)cc1,1.1,11
CCOc1ccc(N2C(=O)NC(=O)/C(=C/C=C/c3ccco3)C2=O)cc1,1,33
SMILES,Cy5 interf NS3h,HCV NS3h FP
O=C(COc1cccc2ccccc12)Nc1ccncc1,0.8*,8
CCN1C(=O)/C(=C\c2ccc(-c3ccc(C)c(Cl)c3)o2)SC1=S,1.1,12
CC1CCN(CCCCOc2c(Cl)cccc2Cl)CC1,0.79*,-7
Cc1ccccc1NC(=O)c1c(NC(=O)C(Cl)(Cl)Cl)sc2c1CCC2,0.68*,13
CCOC(=O)C1=C(C)NC(C)=C(C(=O)OCC)C1c1ccc(N(C)C)cc1,0.95,12
O=C1c2ccccc2C(=O)N1CCCCN(C(=O)Nc1ccc([N+](=O)[O-])cc1)c1ccc(Cl)cc1,1,14
O=C1C2C3C=CC(C3)C2C(=O)N1/N=C\c1cc(Br)c(O)cc1O (configuration not stated),1,-8
Cc1ccc(N2C(=O)/C(=C/C=C/c3ccccc3)C(=O)NC2=S)cc1,0.72*,34
O=C(CSc1nc2ccc([N+](=O)[O-])cc2[nH]1)c1ccc(Br)cc1,0.61*,24
CC(=O)Oc1ccc(N2C(=O)c3ccc(C(=O)c4cccc([N+](=O)[O-])c4)cc3C2=O)cc1,1,5
Cc1cc(NS(=O)(=O)c2ccc(Nc3nc(-c4ccccc4)cs3)cc2)no1,0.96,4
CCCN1C(=O)c2ccccc2NC1c1cccc(F)c1 (configuration not stated),0.97,4
CCCc1c(C)c2c(OCC(=O)O)cc(OCC(=O)O)cc2oc1=O,0.76*,13
Cc1ccc(N2C(=O)C3ON(c4ccc(Cl)cc4)C(c4cccs4)C3C2=O)cc1 (configuration not stated),0.95,8
CCOC(=O)c1c[nH]c2c(C)cccc2c1=O,0.96,2
CC1C(c2ccccc2)NC(c2ccccc2)C(C)C1(O)c1ccccc1 (configuration not stated),0.68*,4
O=C(O/N=C(\c1ccccc1)c1ccncc1)c1ccc(Br)cc1,0.66*,25
Clc1ccc(-c2noc(COc3ccc4ccccc4c3)n2)cc1,1.1,7
O=C(Nc1cc(Cl)cc(Cl)c1)c1ccc2ccccc2c1,1.3*,19
Cc1ccc(C2C3=C(CC(C)(C)CC3=O)OC3=C2C(=O)CC(C)(C)C3)o1,0.67*,16
CN(C1=NS(=O)(=O)c2cc([N+](=O)[O-])ccc21)c1ccccc1,0.89,-2
O=C(/C=C/c1ccccc1Cl)Nc1ccccc1[N+](=O)[O-],1.1,41*
CCN1C(=O)/C(=C\c2cccc(C)c2)SC1=S,0.94,-2
Cc1cccc(C)c1NC(=O)COc1ccc(Cl)cc1Cl,0.91,10
CCOC(=O)COc1ccc(/C=N/n2cnnc2)cc1OC,0.96,4
SMILES,Cy5 interf NS3h,HCV NS3h FP
O=C(Nc1nnc(Cc2ccc(Cl)cc2)s1)c1ccccc1F,0.7*,25
CN(C)c1ccc(C(=O)N2CCN(c3ccc(F)cc3)CC2)cc1,0.75*,9
COCCNC(=O)C(=O)Nc1ccccc1C,1,7
CC(NC(=O)C(=O)NCC1CCCO1)c1ccccc1 (configuration not stated),0.64*,-2
COC(=O)c1ccccc1NC(=O)CN(c1ccc(C)cc1)S(C)(=O)=O,0.99,11
Nc1nc2c(s1)-c1ccccc1CC2,1.2*,29
CC1=NN(c2cccc(C(F)(F)F)c2)C(=O)/C1=C/c1ccc(N(C)C)cc1,1.1,6
O=C1C(=O)N(CCCn2ccnc2)C(c2ccc([N+](=O)[O-])cc2)C1=C(O)c1ccc(Cl)cc1 (configuration not stated),1.1,6
CC(O)c1ccc(NC(=O)c2cnn3c2NC(c2cccs2)CC3C(F)(F)F)cc1 (configuration not stated),1,5
C=CCN1C(=O)NC(=O)C(=Cc2ccc(C(C)C)cc2)C1=O,0.99,6
COc1cc(C(=O)Nc2c(-c3ccccc3)c3cc(Br)ccc3[nH]c2=O)cc(OC)c1OC,1,5
Cc1ccc(N2C(=O)/C(=C/c3cccc4ccccc34)SC2=S)cc1,0.95,5
C=CCOc1c(Br)cc(/C=C2\C(=O)NC(=O)N(c3ccc(Cl)cc3)C2=O)cc1OC,1.1,16
CCOC(=O)c1c(NC(=O)c2ccc(Cl)cc2)sc(C(=O)Nc2cc(C(F)(F)F)ccc2Cl)c1C,1.1,2
N#CC1CC(c2ccccc2)=NN1c1ccccc1 (configuration not stated),0.96,6
CCOc1cc(OCC)cc(C(=O)Nc2cc(C)ccn2)c1,1.1,-3
COc1ccc(C(=O)Nc2ccc(C(=O)O)cc2)cc1,1.2*,-3
COc1ccccc1-c1cc(-c2ccccc2)nc(SC)c1C#N,1,11
COC(=O)c1ccc2c(c1O)C(=O)c1ccccc1C2=O,0.8*,-8
